Giardia kill: kills Giardia lamblia. Giardia lamblia trophozoite viability. activity change, % at 7.66 µM, hits read low. 340,000 tested, 0.15% active. AID 540267; in the data active = activity change below about -80%; inconclusive = between about -30% and that limit;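 also: parasites exposed to compound for two days anaerobically before the ATP read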
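Luminescent ATP signal served as the viability read-out, measured 15-30 min after adding ATP detection reagent to trophozoites that had been incubated with compounds for 48 hrs at 37 deg C anaerobically at 100 cells/well.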
ELG1 DNA repair: ELG1-dependent DNA repair inhibition. HEK293T ELG1-luciferase reporter, luminescence, 16 h; DNA damage induced by 5-fluorouridine. Potency, µM (doses to about 46.1 µM), for the others: top-dose activity change, negative = inhibition, actives largely listed as inhibitors. 330,000 tested, 2.3% active. AID 504467; also: potency is read from the fitted curve at half-maximal effect; nearly all actives have a fitted effect of over 55% in size
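Cells (2,000 per well) received 5-fluorouridine plus test compound or DMSO and were incubated 16 hr at 37 °C, 5% CO2. Luciferase activity was read by luminescence 30 min after ONE-Glo addition; signal suppression marked inhibition of damage-induced ELG1 function.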
Sfp PPTase inh: blocks B. subtilis Sfp PPTase activity; Q9F4F7; Biochemical Sfp PPTase activity, qHTS; Potency, µM, for the others: largest response in the series, negative = inhibition, most hits filed as inhibitors; 310,000 tested, 3.5% active; AID 1490;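 also: the enzyme is Sfp with the accession as filed and its product quenches rhodamine fluorescence; potency is read from the fitted curve at half-maximal effect; 0% = enzyme reaction without inhibitor and -100% = no enzyme wells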
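Reaction rates are the 30-min fluorescence difference (ex 525, em 598 nm) in wells containing 15 nM Sfp, 5 uM rhodamine-CoA and 12.5 uM BHQ-2-YbbR at pH 7.6 with 10 mM MgCl2.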
FBPA coupling cs: coupling enzyme interference in Giardia aldolase counter-screen | coupling enzyme system counterscreen, AmpLite Red fluorescence | activity change, negative = inhibition, % at 58.2 µM, hits read low | 290,000 tested, 0.67% active | AID 2472; in the data active = activity change below about -30%
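Fluorescence at 525 nm excitation and 598 nm emission measured inhibition of the coupled detection system without aldolase. Compounds (at 57.5 uM final) were preincubated 10 min at room temperature with coupling enzyme reagent before a 20 min substrate/AmpLite Red step.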
* = called active by the depositor; ? = inconclusive; . = no result shown. Only some compounds are listed: those with a hit (about 5.5% of all), similar ones and a draw of the others. Unless noted, calls follow the shape of the dose curve; as a rule, active = well fitted curve in the direction sought with a large enough effect; inconclusive = small, poorly fitted or top-dose-only effect, or another doubt; inactive = no such curve, though single readings can be large; an effect the other way counts as inactive or inconclusive. Unless noted, % is scaled to controls: 0 for no effect and ±100 for the full control effect.

SMILES | Giardia kill | ELG1 DNA repair | Sfp PPTase inh | FBPA coupling cs
O=C(CSc1nc2ccccc2s1)Nc1cc(S(=O)(=O)N2CCOCC2)ccc1Cl | -15 | 23µM* | ? | 0
COc1cccc(CN2CCc3[nH]c(=S)[nH]c(=O)c3C2)c1 | -15 | 5% | -28% | -1
CCOc1cc(CNCCc2ccc(S(N)(=O)=O)cc2)ccc1OCc1ccccc1 | -1 | 16% | 11µM* | .
Cc1ccc(S(=O)(=O)/N=C2/C=C(C3C(=O)CC(C)(C)CC3=O)C(=O)c3ccccc32)cc1 | 12 | ? | ? | -48*
CCN(CC)C(=O)c1sc2nc(Cc3ccccc3)[nH]c(=O)c2c1C | -24 | -6% | -2% | 0
CCCn1cc(S(=O)(=O)c2ccc(F)cc2)c(=O)c2cc(OCC)ccc21 | -1 | 13% | 6% | .
O=C(CSc1nc2ccc(Nc3nc(N4CCOCC4)nc(N4CCOCC4)n3)cc2s1)Nc1ccccc1F | 15 | 2.6µM* | ? | .
Cc1ccccc1OCc1nc2ccccc2c(=O)n1/N=C/c1ccco1 | 8 | ? | -4% | 3
COc1cccc(Nc2ncc3nc(CCc4ccccc4)c(=O)n(CCC#N)c3n2)c1 | . | . | 4% | -3
Cc1cccc(-n2nc([N+](=O)[O-])c(=NCc3cccnc3)n2O)c1 | -88* | 23% | 15% | 2
C=CCn1c(=O)/c(=C/c2ccc(Cl)cc2)s/c1=C(/C#N)c1nnc2n1CCCCC2 | -9 | 21µM* | -14% | -1
CC(c1n[nH]c(=S)n1Cc1ccccc1)N(C)C (stereo not given) | -5 | 2% | 89µM* | 4
Cn1c(=O)c2c(nc(N/N=C/c3cccnc3)n2Cc2ccc(F)cc2)n(C)c1=O | 15 | 2% | -6% | 1
CCCN1CNc2c(c(=O)[nH]c(=S)n2CCc2cc(C)cc(C)c2)C1 | 28 | . | . | .
CN(Cc1ccco1)c1ncnc2ccc(-c3ccccc3C(F)(F)F)cc12 | . | . | ? | 1
Oc1cccc(/C=N/NC(=S)NCCN2CCOCC2)c1O | -2 | ? | 7% | -34*
N#CC1=C2SCN(Cc3ccco3)CN2C(=O)CC1c1c(F)cccc1Cl (stereo not given) | -20 | 16% | 2.8µM* | -25
O=C(COc1ccccc1F)Nc1cc(S(=O)(=O)N2CCOCC2)ccc1N1CCOCC1 | -3 | ? | 5% | -3
COc1ccc(NC(=O)C2CC(=O)n3cnnc3S2)cc1 (stereo not given) | -5 | -3% | 56µM* | 3
Cc1nnc(C)c2c(C)n(-c3ccccc3)c(C)c12 | -29 | ? | -4% | 1
Cc1[nH]c2ccccc2c1/C=N/Nc1nncn1N | 12 | ? | 8.9µM* | -29
CCOc1ccc2c(c1)C(c1ccccc1)=NNC(c1ccccc1)=N2 | -6 | 13µM* | -12% | -3
Cc1ccnc2nc(C(=O)OCC(=O)N(Cc3ccccc3)C(C)(C)C)nn12 | -13 | -2% | . | .
CCN(CC)C(=O)C1CCCN(C/C(C)=C/c2ccccc2)C1 (stereo not given) | 6 | 1% | 79µM* | -1
O=C(NN1S(=O)(=O)c2ccccc2S1(=O)=O)c1ccc(Br)cc1 | 8 | -1% | ? | 3
SMILES | Giardia kill | ELG1 DNA repair | Sfp PPTase inh | FBPA coupling cs
O=C(OCc1ccc(F)cc1)c1cc(S(=O)(=O)N2CCCCC2)ccc1N1CCOCC1 | 18 | -5% | . | .
COc1cc(/C=N/n2c(C)nc3ccccc3c2=O)ccc1O | 5 | 4% | 5% | 1
CCOc1ccc(-c2nc(CSCC(=O)NCc3ccco3)c(C)o2)cc1 | 5 | 7.3µM* | -18% | 4
O=C(Oc1ccc(C(=S)N2CCOCC2)cc1)c1ccccc1[N+](=O)[O-] | -1 | -3% | -14% | 0
CCN(CC)S(=O)(=O)c1ccc2c(c1)c(=O)c(C(=O)N1CCN(c3ccccn3)CC1)cn2C | 2 | -14% | 2% | 0
O=C1C(Cl)=C(Nc2ccccc2O)C(=O)N1c1ccccc1 | 1 | ? | 22µM* | -5
Cc1ccc(NC(=O)CCc2nnc3ccc(N4CCC5(CC4)OCCO5)nn23)nc1 | 22 | 5.8µM* | -4% | .
O=C(Nc1ccccc1N1CCCCC1)c1ccc(F)c(S(=O)(=O)N2CCOCC2)c1 | -4 | 13µM* | . | .
CCOc1cc(N2CCOCC2)c(OCC)cc1NC(=O)CSc1n[nH]c(N)n1 | -2 | 0% | -1% | -20
CC(=O)C1=C(O)C(=O)N(CCC(=O)O)C1c1ccccc1[N+](=O)[O-] (stereo not given) | -1 | 8% | 11µM* | 1
O=C(COC(=O)c1cccc(Br)c1)NCCNC(=O)COC(=O)c1cccc(Br)c1 | 18 | 6.5µM* | -3% | .
CC1(C)CC(N2CCCC2)=CC(=[N+]2CCCCCC2)C1 | 6 | 0.58µM* | -2% | 1
COc1ccc(CN(CC2CCCO2)C(=O)CN2C(=O)C(C)Oc3ccc(C)cc32)cc1OC (stereo not given) | -22 | 8.2µM* | -6% | 1
O=C1c2cccc(OCC(=O)N3CCCc4ccccc43)c2CCN1Cc1ccc(Br)cc1 | -6 | 18µM* | 2% | 0
CCC(C(=O)Nc1nc(C)cs1)c1ccccc1 (stereo not given) | 3 | -6% | 17% | 0
CC(OC(=O)c1ccc2ncsc2c1)C(=O)NC1CCCCC1C (stereo not given) | -7 | 9% | . | .
CCOC(=O)C1=C(C)NC(=O)C1CC(=O)Nc1ccccc1 (stereo not given) | . | ? | 79µM* | -42*
CCN(CC(=O)Nc1c(F)cccc1F)C(=O)CCc1nc2cc(S(=O)(=O)N3CCOCC3)ccc2n1C | -18 | 9% | . | .
O=C(Nc1cccc(O)c1)c1cc(-c2ccc3c(c2)OCO3)on1 | -82* | ? | -3% | -2
O=c1c2ccccc2nc(COc2ccccc2)n1/N=C/c1cn[nH]c1-c1ccccc1 | -7 | 6.5µM* | -12% | 0
CC(=O)c1cccc(NC(=O)CSc2nc(C3CC3)nc3ccccc23)c1 | -11 | -15% | -1% | 4
COc1ccc(NC(=O)/C=C/c2cccc(C(F)(F)F)c2)cn1 | 47 | 18µM* | -15% | -2
NC(Cc1c[nH]c2ccccc12)C(=O)NCC(=O)O (stereo not given) | . | . | ? | 3
NC(=O)/C(=C/c1ccco1)C(N)=S | -7 | -3% | 18µM* | -3
CCOC(=O)C1=C(C)N=c2s/c(=C/c3ccc(OCC(=O)O)cc3)c(=O)n2C1c1cc(OC)c(OC)c(OC)c1 (stereo not given) | 10 | -8% | -8% | 6
SMILES | Giardia kill | ELG1 DNA repair | Sfp PPTase inh | FBPA coupling cs
CCOC(=O)c1c(C)[nH]c(C2=NNC(=Nc3ccc(OCC)cc3)SC2)c1C | -13 | ? | 79µM* | -10
Cc1c(C(=O)NCc2c(F)cc(F)cc2F)oc2ccc(S(=O)(=O)N3CCOCC3)cc12 | -5 | 29µM* | -3% | 1
O=C1C=CC(=O)N1c1ccc(O)cc1 | 19 | 7% | 13µM* | 4
O=C1NC(Cc2ccccc2)c2nc3ccccc3c(=O)n2-c2ccc(Cl)cc21 (stereo not given) | . | 8% | . | .
O=C(c1c[nH]c(C(=O)N2CCN(c3ccccc3F)CC2)c1)c1cccc(Cl)c1Cl | -21 | -17% | 17% | -3
Cc1cc(=O)n2[nH]c(-c3ccsc3-n3c(C)ccc3C)cc2n1 | -21 | 11% | 45µM* | -7
COc1ccc(CCNC(=O)CCn2c(=O)c3cccn3c3ccc(F)cc32)c(OC)c1OC | 13 | ? | 19% | .

Bioassay records: PubChem, National Center for Advancing Translational Sciences (NCATS)
